Assay results as given in PubChem BioAssay (NCI).
Compounds without any hit were thinned out: in the full panel of roughly 79,000, 15% have a hit. A number with no mark means an inactive call. The source made the active and inactive calls. No stated cut-off is given here; in the data, active means growth inhibition above about 70%; inactive means the rest.

Assay: NCI Yeast Anticancer Drug Screen. Data for the wt1 strain (AID 149);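 further: 0% = growth of vehicle-treated wt1 cultures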
Details: S. cerevisiae wt1 strain (SPY 50644) growth inhibition; at 3.7 µM; active compounds read high
Outline: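 Readout: yeast growth inhibition, normalised to vehicle controls, in the wt1 strain exposed to test compounds.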

SMILES | growth inhibition [%]
O=C1/C(=C/c2ccccc2)CCCC1CN1CCCCC1 (stereo not drawn) | 19
C#CCN(Cc1ccc2nc(N)[nH]c(=O)c2c1)c1ccc(C(=O)NC(CCC(=O)O)C(=O)O)cc1 (stereo not drawn) | 9
CCOC1(c2cccc([N+](=O)[O-])c2)c2ccccc2Oc2ccccc21 | 1
O=C(O)CNC(=S)Nc1ccccc1 | -52
N/C(=N/N=C/c1cc(Br)cc(Br)c1O)NO | -40
C[Si](C)(C)/C=C/CCNC(C#N)c1ccccc1 (stereo not drawn) | -2
CCCCCCCCCCCCCCCCOP(=O)(O)OCC(N)C(=O)O (stereo not drawn) | -22
CC1=C(C(=O)NCc2ccccc2)C(c2ccccc2)C(C(=O)NCc2ccccc2)=C(C)N1 | -1
O=[N+]([O-])c1cc(S(=O)(=O)Nc2ccccc2)ccc1Nc1ccccc1 | -19
COc1cc2ccnc(-c3c4ccccc4c(N)c4c(OC)c(OC)ccc34)c2cc1OC | -5
CCOC(=O)C(Br)C(Br)c1ccccc1Cl (stereo not drawn) | 7
CCOC(=O)C1=C(C)NC(C)=C(C(=O)OCCNC(=O)c2ccc(N=[N+]=[N-])cc2)C1c1ccccc1C(F)(F)F (stereo not drawn) | 0
Cc1cc(C)c(NC(=S)NC(=O)c2ccccc2)cc1C | -29
CNCCCNc1c2ccccc2nc2cccc([N+](=O)[O-])c12 | 28
COc1c(O)c(C=O)c(Br)c(C=O)c1O | 5
Cc1c(C)c(C)c(CSC(=N)N)c(C)c1C | -32
O=C(CSC(=S)N1CCCCC1)Nc1nc2c(s1)CCCC2 | -11
CNC(=O)OCc1c(COC(=O)NC)c(-c2ccc(Cl)cc2)n2c1CCC2 | -31
CC(=O)OC1CC2C(C)(C)C(=O)C=C[C@]2(C)C2CCC3(C)C(=CCC3[C@H](CO)C[C@H](O)C(=O)C(C)(C)O)[C@]12C (stereo partly drawn) | -17
CCCCCCOC(=O)NCCOC(=O)Nc1ccccc1 | 1

SMILES | growth inhibition [%]
C[C](C)(C)[Ge]([O][Ge]([c]1ccccc1)[c]1ccccc1)([O][Ge]([c]1ccccc1)[c]1ccccc1)[C](C)(C)C | 5
CCc1c(Cl)c(C)cc(O)c1Cl | -18
Cc1nc(Nc2ccccc2[N+](=O)[O-])sc1C(=O)CC(=O)C(=O)Nc1c(C(C)C)cccc1C(C)C | 4
O=[N+]([O-])c1cccc2nc3ccccc3c(NCCCn3ccnc3[N+](=O)[O-])c12 | 24
CCCCCCC(O)CNCc1ccnc2ccc(OC)cc12 (stereo not drawn) | 9
Cc1c2cccc(Sc3ccccc3)c2c2c3c(cccc13)[S+](c1ccccc1)C2 (stereo not drawn) | 19
C=C1CCC(O)C/C1=C/C=C1\CCCC2(C)C1CCC2C(C)CCCC(C)C (stereo not drawn) | -16
NC1=NNC2(C(N)=N1)c1ccccc1-c1ccccc12 | 3
COc1cc2cc3c4cc(OC)c(OC)cc4cc[n+]3c(C)c2cc1OC | -31
COC(=O)NC1C(C)OC(OC2C/C=C(/C)C3C=CC4C(OC5CC(OC6CC(O)C(OC7CC(O)C(OC)C(C)O7)C(C)O6)C(O)C(C)O5)C(C)CC(C)C4C3(C)/C(O)=C3\C(=O)OC4(CC(C)C(CO)=CC4/C=C\2C)C3=O)CC1(C)[N+](=O)[O-] (stereo not drawn) | 22
O=C1CSC(c2cccc(Cl)c2)N1c1ccc(-c2ccc(-n3c(-c4ccccc4)nc4ccccc4c3=O)cc2)cc1 (stereo not drawn) | 1
CCOC(=O)C(C(=O)OCC)=P(c1ccccc1)(c1ccccc1)c1ccccc1 | 1
COc1ccc(N=CN(C)C)c(C)c1 | -29
Cc1cc(S(=O)(=O)Nc2nnc3cnc4ccccc4n23)c(S)cc1Cl | -3
O=C(Oc1ccc2c(c1)CN(Cc1ccccc1)CO2)c1ccccc1 | 4
CN(C)[C@@H]1C(=O)C(C(N)=O)=C(O)[C@@]2(O)C(=O)C3=C(O)c4c(O)cccc4C[C@H]3C[C@@H]12 | 2
O=[N+]([O-])c1ccc2c(c1)/C(=N/N=C1c3ccccc3Cc3ccccc31)c1cc([N+](=O)[O-])cc([N+](=O)[O-])c1-2 | 21
Cc1nc2c(Br)cc(Br)cc2c(=O)n1-c1ccccc1NC1OCC(O)C(O)C1O (stereo not drawn) | 3
Cc1cc(N(CCOS(C)(=O)=O)CCOS(C)(=O)=O)ccc1C=Nc1ccc(-c2nc(Cc3ccccc3)sc2C)cc1 | -10

Same assay, conditions: S. cerevisiae wt1 strain (SPY 50644) growth inhibition; at 11.0 µM; active compounds read high

SMILES | growth inhibition
O=C1/C(=C/c2ccccc2)CCCC1CN1CCCCC1 (stereo not drawn) | 28%
C#CCN(Cc1ccc2nc(N)[nH]c(=O)c2c1)c1ccc(C(=O)NC(CCC(=O)O)C(=O)O)cc1 (stereo not drawn) | 15%
CCOC1(c2cccc([N+](=O)[O-])c2)c2ccccc2Oc2ccccc21 | 4%
O=C(O)CNC(=S)Nc1ccccc1 | -47%
N/C(=N/N=C/c1cc(Br)cc(Br)c1O)NO | -13%
C[Si](C)(C)/C=C/CCNC(C#N)c1ccccc1 (stereo not drawn) | 41%
CCCCCCCCCCCCCCCCOP(=O)(O)OCC(N)C(=O)O (stereo not drawn) | 39%
CC1=C(C(=O)NCc2ccccc2)C(c2ccccc2)C(C(=O)NCc2ccccc2)=C(C)N1 | -4%
O=[N+]([O-])c1cc(S(=O)(=O)Nc2ccccc2)ccc1Nc1ccccc1 | 94% (active)
COc1cc2ccnc(-c3c4ccccc4c(N)c4c(OC)c(OC)ccc34)c2cc1OC | -5%
CCOC(=O)C(Br)C(Br)c1ccccc1Cl (stereo not drawn) | 46%
CCOC(=O)C1=C(C)NC(C)=C(C(=O)OCCNC(=O)c2ccc(N=[N+]=[N-])cc2)C1c1ccccc1C(F)(F)F (stereo not drawn) | -2%
Cc1cc(C)c(NC(=S)NC(=O)c2ccccc2)cc1C | -39%
CNCCCNc1c2ccccc2nc2cccc([N+](=O)[O-])c12 | 77% (active)
COc1c(O)c(C=O)c(Br)c(C=O)c1O | 4%
Cc1c(C)c(C)c(CSC(=N)N)c(C)c1C | -30%
O=C(CSC(=S)N1CCCCC1)Nc1nc2c(s1)CCCC2 | -13%
CNC(=O)OCc1c(COC(=O)NC)c(-c2ccc(Cl)cc2)n2c1CCC2 | -43%
CC(=O)OC1CC2C(C)(C)C(=O)C=C[C@]2(C)C2CCC3(C)C(=CCC3[C@H](CO)C[C@H](O)C(=O)C(C)(C)O)[C@]12C (stereo partly drawn) | -31%
CCCCCCOC(=O)NCCOC(=O)Nc1ccccc1 | 2%

SMILES | growth inhibition
C[C](C)(C)[Ge]([O][Ge]([c]1ccccc1)[c]1ccccc1)([O][Ge]([c]1ccccc1)[c]1ccccc1)[C](C)(C)C | 42%
CCc1c(Cl)c(C)cc(O)c1Cl | -33%
Cc1nc(Nc2ccccc2[N+](=O)[O-])sc1C(=O)CC(=O)C(=O)Nc1c(C(C)C)cccc1C(C)C | 3%
O=[N+]([O-])c1cccc2nc3ccccc3c(NCCCn3ccnc3[N+](=O)[O-])c12 | 37%
CCCCCCC(O)CNCc1ccnc2ccc(OC)cc12 (stereo not drawn) | 4%
Cc1c2cccc(Sc3ccccc3)c2c2c3c(cccc13)[S+](c1ccccc1)C2 (stereo not drawn) | 96% (active)
C=C1CCC(O)C/C1=C/C=C1\CCCC2(C)C1CCC2C(C)CCCC(C)C (stereo not drawn) | -12%
NC1=NNC2(C(N)=N1)c1ccccc1-c1ccccc12 | -4%
COc1cc2cc3c4cc(OC)c(OC)cc4cc[n+]3c(C)c2cc1OC | -32%
COC(=O)NC1C(C)OC(OC2C/C=C(/C)C3C=CC4C(OC5CC(OC6CC(O)C(OC7CC(O)C(OC)C(C)O7)C(C)O6)C(O)C(C)O5)C(C)CC(C)C4C3(C)/C(O)=C3\C(=O)OC4(CC(C)C(CO)=CC4/C=C\2C)C3=O)CC1(C)[N+](=O)[O-] (stereo not drawn) | 20%
O=C1CSC(c2cccc(Cl)c2)N1c1ccc(-c2ccc(-n3c(-c4ccccc4)nc4ccccc4c3=O)cc2)cc1 (stereo not drawn) | -1%
CCOC(=O)C(C(=O)OCC)=P(c1ccccc1)(c1ccccc1)c1ccccc1 | 1%
COc1ccc(N=CN(C)C)c(C)c1 | -32%
Cc1cc(S(=O)(=O)Nc2nnc3cnc4ccccc4n23)c(S)cc1Cl | 4%
O=C(Oc1ccc2c(c1)CN(Cc1ccccc1)CO2)c1ccccc1 | 8%
CN(C)[C@@H]1C(=O)C(C(N)=O)=C(O)[C@@]2(O)C(=O)C3=C(O)c4c(O)cccc4C[C@H]3C[C@@H]12 | 30%
O=[N+]([O-])c1ccc2c(c1)/C(=N/N=C1c3ccccc3Cc3ccccc31)c1cc([N+](=O)[O-])cc([N+](=O)[O-])c1-2 | 99% (active)
Cc1nc2c(Br)cc(Br)cc2c(=O)n1-c1ccccc1NC1OCC(O)C(O)C1O (stereo not drawn) | 9%
Cc1cc(N(CCOS(C)(=O)=O)CCOS(C)(=O)=O)ccc1C=Nc1ccc(-c2nc(Cc3ccccc3)sc2C)cc1 | 28%
